Compound activity as filed in PubChem BioAssay.
Sfp inh: qHTS Assay for Inhibitors of Bacillus subtilis Sfp phosphopantetheinyl transferase (PPTase) | Biochemical Sfp PPTase activity, qHTS | Potency, µM, inactives show largest response in the series, negative = inhibition, most hits filed as inhibitors | actives 3.5% (n = 310,000) | AID 1490, 2009;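 note: the enzyme is Sfp with the accession as filed and its product quenches rhodamine fluorescence; 0% = enzyme reaction without inhibitor and -100% = no enzyme wells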
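Compounds were incubated with enzyme (final 15 nM) for 15 min at room temperature before substrate addition started the reaction. Fluorescence at 525 nm excitation, 598 nm emission was recorded immediately and after 30 minutes.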
TDP1 block: qHTS Assay for Inhibitors of Tyrosyl-DNA Phosphodiesterase (TDP1) | recombinant TDP1, AlphaScreen DNA substrate cleavage | Potency, µM (series often up to 130 µM), for the others: at the top dose activity change, negative = inhibition, most hits filed as inhibitors | actives 0.28% (n = 350,000) | Tyrosyl-DNA phosphodiesterase 1 (Homo sapiens), Q9NUW8; note: % is set by controls: 0 for no effect and ±100 for the full control effect; nearly all actives have a fitted effect of over 40% in size
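Signal: AlphaScreen proximity between streptavidin donor and anti-FITC acceptor beads on intact substrate. Reaction: Tdp1 1 nM, substrate 15 nM final, 5 min RT after 15 min compound preincubation.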
BAZ2B block: qHTS Assay for Inhibitors of BAZ2B; Potency, µM (titrated, usually from 114 µM), for inactives: at the top dose activity change, negative = inhibition, most hits filed as inhibitors; Bromodomain adjacent to zinc finger domain protein 2B (Homo sapiens), Q9UIF8; actives 4.4% (n = 360,000); AlphaScreen BAZ2B-H3K14Ac peptide displacement; AID 504333, 2011; note: % is set by controls: 0 for no effect and ±100 for the full control effect; nearly all actives have a fitted effect of over 60% in size
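Compounds, titrated to a top concentration of 110 uM, were incubated 30 min at room temperature with preformed BAZ2B/acetyl-K14 H3 peptide complex (50 nM each). Proximity signal was measured by AlphaScreen after 20 min with beads.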
G9a inh: qHTS Assay for Inhibitors of Histone Lysine Methyltransferase G9a | Potency, µM (highest dose often 102 µM), without a hit: at the highest dose activity, negative = inhibition, usual class: inhibitors | Histone-lysine N-methyltransferase EHMT2 (Homo sapiens), Q96KQ7 | actives 8.8% (n = 350,000) | AID 504332, 2011 | G9a H3K9 monomethylation, AlphaScreen, 2 h; note: % is set by controls: 0 for no effect and ±100 for the full control effect; nearly all actives have a fitted effect of over 75% in size
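Chemiluminescent proximity detection of H3K9 monomethylation, read after 10 min bead incubation in the dark. Reaction: 20 nM G9a, 500 nM biotin-H3K9 peptide, 20 uM SAM cofactor, 2 h, room temperature, following 15 min enzyme-compound preincubation.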
HP1b chromo inh: HTS for Inhibitors of HP1-beta Chromodomain Interactions with Methylated Histone Tails; Chromobox protein homolog 1 (Homo sapiens), P83916; actives 0.56% (n = 390,000); AlphaScreen HP1-beta / biotin-H3K9me3 peptide binding; Potency, µM (doses to about 114 µM), for the others: top-dose activity change, negative = inhibition, usual class: inhibitors; note: nearly all actives have a fitted effect of over 70% in size
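Compound inhibition of the preformed complex between 50 nM HP1-beta and 50 nM biotinylated H3K9me3 peptide was read by AlphaScreen. Buffer was PBS pH 7.4 with 0.01% Tween-20. Incubations ran 30 min at room temperature, with 10 ug/mL donor/acceptor beads.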
JMJD2A Tudor inh: qHTS Assay for Inhibitors of JMJD2A-Tudor Domain; Potency, µM (doses to about 114 µM), for the others: at the top dose activity change, negative = inhibition, actives largely listed as inhibitors; actives 4.4% (n = 390,000); AlphaScreen JMJD2A-Tudor / H3K4me3 peptide binding; Lysine-specific demethylase 4A (Homo sapiens), O75164; note: % is set by controls: 0 for no effect and ±100 for the full control effect; nearly all actives have a fitted effect of over 50% in size
An asterisk follows results filed as active; ? = inconclusive; nt = not tested or not shown; [ ] = another dose, or the depositor's remark. Hits are enriched below; roughly 12% of the tested compounds scored in any of these assays. Calls come from the whole dose curve; as a rule, active = well fitted curve in the direction sought with a large enough effect; inconclusive = small, poorly fitted or top-dose-only effect, or another doubt; inactive = no such curve, though single readings can be large; an effect the other way counts as inactive or inconclusive. Potency is the fitted concentration of half-maximal effect.

SMILES	Sfp inh	TDP1 block	BAZ2B block	G9a inh	HP1b chromo inh	JMJD2A Tudor inh
CC(=O)c1ccc(NS(=O)(=O)c2ccc3ccccc3c2)cc1	26.7%	5.3%	-6.3%	5.4%[59 µM]	-6.2%	-16.3%
O=C(NN=C1CCN(Cc2ccccc2)CC1)c1cc(Br)ccc1O	27.5%	7.9%	-2.3%	?	31.2%	-8.8%
CCOC(=O)c1cc(-c2ccc(N3CCOCC3)cc2)nn1-c1ccccc1	-10.4%	-2.3%	?	-7.6%	-16.6%	-34.3%
COC(=O)c1nn(-c2ccc(OC)cc2)c(=O)cc1O	-16.2%	2.9%	-17.7%	-42.1%	-10.2%	-18.8%
CSc1ccccc1C(=O)C1CCCN(S(=O)(=O)c2c(C)noc2C)C1 (centres undefined)	-5.0%	6.1%	-10.9%	nt	30.7%	-12.4%
CCCc1nc(NC(=O)c2ccccc2)nc(NC(=O)c2ccccc2)n1	-11.0%	-2.5%	19.2%	70.8µM*	24.3%	-11.6%
c1cc(SSc2ccncc2)ccn1	35.5µM*	nt	?	0.562µM*	?	14.1µM*
Cc1ccc(N2C(=O)[C@@H]3C(c4cccnc4)=NO[C@@H]3C2=O)cc1	50.1µM*	2.8%	-4.8%	-14.8%[12.7 µM]	21.8%	-20.6%
CC1CN(C(=S)c2cccc([N+](=O)[O-])c2)CC(C)O1 (centres undefined)	50.1µM*	-6.2%	-19.3%	6.31µM*	?	?
CCOc1cc(C(=O)N(CC)CC(=O)Nc2ccc3c(c2)OCCO3)ccc1OC	nt	1.3%	3.3%	11.4%[2.33 µM]	17.8%	-8.4%
N#CC/C(N)=N/Nc1nc2ccccc2nc1Cc1ccccc1	-9.3%	nt	-16.3%	50.1µM*	-5.1%[57 µM]	?
O=[N+]([O-])c1ccc(NC(c2ccccc2)c2ccc3cccnc3c2O)cc1 (centres undefined)	nt	nt	nt	nt	-13.2%[57 µM]	?
CN(C)C(CNC(=O)c1cccc(S(=O)(=O)NCc2ccccc2)c1)c1ccco1 (centres undefined)	nt	-1.3%	-7.5%	-35.4%	29.1%	-1.7%
O=C1C(Nc2ccccc2)=CC(=O)c2ncccc21	?	16.1%	nt	?	nt	nt
Cc1cc(C)c(OCC(=O)Nc2nc(-c3ccccn3)cs2)c(C)c1	-2.7%	4.6%	50.1µM*	44.7µM*	15.3%	-21.1%
CN1C(=O)C(C)(C)c2cc(S(=O)(=O)NCc3ccc(C(=O)Nc4ccc(Cl)cc4)cc3)ccc21	nt	-5.1%	-15.7%	-2.7%[59 µM]	40.9%	-6.2%
CCOc1ccc(CNC(=O)C2CCN(c3nnc(C)c4c(C)n(-c5ccc(C)cc5)nc34)CC2)cc1	?	?	56.2µM*	22.4µM*	26.2%	?
Cc1cc(C)cc(NC(=O)C(=O)NCC(c2cccnc2)N2CCOCC2)c1 (centres undefined)	nt	3.9%	79.4µM*	-38.9%[59 µM]	19.7%	-17.4%
COCCn1c(-c2ccccc2)nc2oc3cc(OC)ccc3c(=O)c2c1=O	24.8%	4.8%	-20.3%	60.6%[59 µM]	14.9%	-11.7%
CC(=O)Oc1cc2c3c(c1)/C(=C1/SC(=S)NC1=O)C(=O)N3C(C)(C)C=C2C	35.5µM*	15.1%	7.94µM*	8.91µM*	?	11.2µM*
C=CCNC(=S)NNc1nc2sc3c(c2c(=O)[nH]1)CC(C)(C)OC3	7.08µM*	1.3%	-4.5%	nt	7.5%	-5.5%
CCOC(=O)c1c(NC(=O)CC)sc2c1CCN(Cc1ccccc1)C2	-17.8%	nt	-5.5%	nt	11.8%	-31.9%
CCCCOP(=O)(OCCCC)C1(NS(=O)(=O)c2ccccc2)C=CC(=O)c2ccccc21 (centres undefined)	1.7%	11.5%	-7.3%	1.78µM*	?	?
O=C(Nc1ccccc1Cl)NC1CCCCCCC1	6.3%	-0.4%	5.7%	15.2%	45.9%	-2.1%
O=C(CSc1nnc2n1CCCN2)c1ccc(Cl)cc1	0.3%	7.9%	6.2%	-18.1%[59 µM]	4.1%	-21.6%
SMILES	Sfp inh	TDP1 block	BAZ2B block	G9a inh	HP1b chromo inh	JMJD2A Tudor inh
O=C(CSc1nccn1Cc1ccc(Cl)cc1)Nc1ccc2c(c1)OCCO2	nt	9.9%	?	?	-11.9%[57 µM]	50.1µM*
COc1ccc2c(c1)-c1nc(NC(=O)c3ccco3)sc1CC2	-11.4%	2.6%	-28.2%	25.1µM*	-25.6%	-33.6%
COc1ccc(CCN=Cc2ccccc2O)cc1OC	4.0%	2.9%	-20.6%	7.2%	28.9%	-1.1%
O=C(Cc1cc(C(=O)O)c2ccccc2n1)Nc1ccccc1	-0.9%	5.4%	11.5%	35.5µM*	29.8%	-9.8%
COc1cc(C2C(C(=O)c3ccc(C)o3)=C(O)C(=O)N2Cc2ccccc2)ccc1O (centres undefined)	nt	nt	-35.9%	44.7µM*	-11.0%	?
COC(=O)c1sccc1NC(=S)Nc1ccccc1	19.3%	0.0%	-6.3%	50.1µM*	11.9%	-15.2%
O=C(/C=C/c1ccccc1)NC(=S)NNC(=O)c1ccco1	-6.1%	9.7%	-1.1%	10µM*	14.8%	-5.4%
O=C(CSc1ncccc1C(=O)Oc1ccccc1Cl)Nc1ccc(C(F)(F)F)cc1Cl	nt	2.6%	5.0%	?	25.1%	15.3%
COc1ccc2sc(NC(=O)c3ccco3)nc2c1	-2.1%	0.0%	?	7.08µM*	15.0%	?
O=C(Cc1ccc(S(=O)(=O)N2CCOCC2)s1)N1CCN(S(=O)(=O)c2ccccc2[N+](=O)[O-])CC1	nt	nt	nt	nt	14.5%	-21.1%
CC/C=C\CC[C@H](OC(=O)c1ccc(Br)cc1)C1=CCCCC1=O	18.1%	0.5%[21 µM]	nt	nt	nt	nt
CCOc1ccc2c(c1)C(C)=CC(C)(C)N2C(=O)Nc1ccccc1	?	7.9%	50.1µM*	50.1µM*	?	56.2µM*
COCCN1Cc2cccc(C(=O)N3CCN(c4cc(C)ccc4C)CC3)c2C1=O	-16.7%	7.8%	6.0%	44.7µM*	25.6%	-28.6%
CN1/C(=C\C(=S)NC(=O)c2cccc(Br)c2)C(C)(C)c2ccccc21	?	11.0%	10µM*	14.1µM*	?	20µM*
O=C(NCC1CCCO1)c1cccc(Oc2ccc([N+](=O)[O-])cc2Cl)c1 (centres undefined)	-7.8%	3.1%	?	?	9.9%	-23.1%
